Screening data from PubChem.
BAZ2B block: qHTS Assay for Inhibitors of BAZ2B; Bromodomain adjacent to zinc finger domain protein 2B (Homo sapiens), Q9UIF8; AlphaScreen BAZ2B-H3K14Ac peptide displacement; 360,000 tested, 4.4% active; Potency, µM (titrated, usually from 114 µM), inactives show at the top dose activity change, negative = inhibition, hits mostly inhibitors; also: % is scaled to controls: 0 for no effect and ±100 for the full control effect; nearly all actives have a fitted effect of over 60% in size
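BAZ2B 50 nM plus b-H3(5-23)K14Ac 50 nM, PBS pH 7.4/0.01% Tween-20, 30 min RT; compound added (max 110 uM), 30 min RT; streptavidin donor/Ni-chelate acceptor beads 10 ug/mL final, 20 min dark; AlphaScreen read.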
Sfp PPTase inh: qHTS Assay for Inhibitors of Bacillus subtilis Sfp phosphopantetheinyl transferase (PPTase) | 4'-phosphopantetheinyl transferase ffp (Bacillus subtilis), Q9F4F7 | Biochemical Sfp PPTase activity, qHTS | Potency, µM, for the others: largest response in the series, negative = inhibition, hits mostly inhibitors | 310,000 tested, 3.5% active;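 also: the enzyme is Sfp with the accession as filed and its product quenches rhodamine fluorescence; 0% = enzyme reaction without inhibitor and -100% = no enzyme wells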
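Fluorescence-quenching assay with 15 nM Sfp, 5 uM rhodamine-CoA and 12.5 uM BHQ-2-labelled ybbR peptide in pH 7.6 Hepes/MgCl2 buffer. Enzyme was pre-incubated with compound for 15 min at room temperature. Rate was taken from the 30-min fluorescence change (525/598 nm).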
JMJD2A Tudor: qHTS Assay for Inhibitors of JMJD2A-Tudor Domain; Lysine-specific demethylase 4A (Homo sapiens), O75164; AlphaScreen JMJD2A-Tudor / H3K4me3 peptide binding; Potency, µM (doses to about 114 µM), inactives show at the top dose activity change, negative = inhibition, hits mostly inhibitors; 390,000 tested, 4.4% active; AID 504339, 2011; also: % is scaled to controls: 0 for no effect and ±100 for the full control effect; nearly all actives have a fitted effect of over 50% in size
HP1b binding inh: HTS for Inhibitors of HP1-beta Chromodomain Interactions with Methylated Histone Tails; Potency, µM (highest dose often 114 µM), for inactives: at the highest dose activity change, negative = inhibition, actives largely listed as inhibitors; AID 540317, 2011; AlphaScreen HP1-beta / biotin-H3K9me3 peptide binding; Chromobox protein homolog 1 (Homo sapiens), P83916; 390,000 tested, 0.56% active; also: nearly all actives have a fitted effect of over 70% in size
Target sequence (P83916 whole entry, looked up): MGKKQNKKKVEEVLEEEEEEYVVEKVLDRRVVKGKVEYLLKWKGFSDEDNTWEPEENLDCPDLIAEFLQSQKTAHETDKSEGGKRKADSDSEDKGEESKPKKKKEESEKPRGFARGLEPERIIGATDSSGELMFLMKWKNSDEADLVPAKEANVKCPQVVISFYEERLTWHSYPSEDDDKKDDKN
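HP1-beta protein (50 nM final) preincubated 30 min at room temperature with biotinylated H3(1-18)K9me3 peptide (50 nM) in PBS pH 7.4, 0.01% Tween-20, then compound added for 30 min. AlphaScreen streptavidin donor/nickel chelate acceptor beads (10 ug/mL final), 30 min dark, luminescence read.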
G9a block: qHTS Assay for Inhibitors of Histone Lysine Methyltransferase G9a; Potency, µM (titrated, usually from 102 µM), for inactives: top-dose activity, negative = inhibition, actives largely listed as inhibitors; 350,000 tested, 8.8% active; G9a H3K9 monomethylation, AlphaScreen, 2 h; Histone-lysine N-methyltransferase EHMT2 (Homo sapiens), Q96KQ7; also: % is scaled to controls: 0 for no effect and ±100 for the full control effect; nearly all actives have a fitted effect of over 75% in size
Target sequence (Q96KQ7 913-1193 limits assumed): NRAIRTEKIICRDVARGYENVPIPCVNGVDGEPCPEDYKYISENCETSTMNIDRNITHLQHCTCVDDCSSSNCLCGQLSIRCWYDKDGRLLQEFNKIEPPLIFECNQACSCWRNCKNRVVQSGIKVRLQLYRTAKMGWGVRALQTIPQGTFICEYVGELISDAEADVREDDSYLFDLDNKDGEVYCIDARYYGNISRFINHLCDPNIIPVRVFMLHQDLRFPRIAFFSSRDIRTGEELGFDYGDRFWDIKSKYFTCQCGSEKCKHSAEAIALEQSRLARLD
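G9a (20 nM) was preincubated 15 min with compound, then reacted 2 h at room temperature with 500 nM biotin-H3K9 peptide and 20 µM SAM. Monomethyl-H3K9 detected by AlphaScreen using anti-H3K9me1 antibody.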
* = called active by the depositor; ? = inconclusive; · = no result given; [ ] = dose if it differs, or a comment. The list is not random: actives were taken first. Their share in the collection is about 12%. Calls follow the shape of the dose curve; as a rule, active = well fitted curve in the direction sought with a large enough effect; inconclusive = small, poorly fitted or top-dose-only effect, or another doubt; inactive = no such curve, though single readings can be large; an effect the other way counts as inactive or inconclusive. Potency is read from the fitted curve at half-maximal effect.

SMILES	BAZ2B block	Sfp PPTase inh	JMJD2A Tudor	HP1b binding inh	G9a block
CC(CN1CCOCC1)OC(=O)c1ccccc1Br (stereo not given)	-24%	11%	-28%	42%	-44%[12.7 µM]
O=C(Nc1ccc(N2CCOCC2)cc1)C1CCCCN1S(=O)(=O)c1ccccc1 (stereo not given)	-31%	23%	-12%	29%	-34%
CC1CC2=C(NC(=S)NC2c2ccc(F)cc2)/C(=C/c2ccc(F)cc2)C1 (stereo not given)	?	-25%	-33%	-12%	25µM*
CCOC(=O)COn1c(=O)c(-c2cccs2)[n+]([O-])c2ccccc21	?	10µM*	-16%	22%	?
C/C(=N\Nc1cccc2cccnc12)c1ccccn1	?	-9%	?	?	14µM*
Cc1c(Cl)cccc1NC(=O)COC(=O)c1ccc(CN2CCCC2=O)cc1	6%	·	-2%	29%	6%[59 µM]
COc1ccc(-c2nc(-c3ccccn3)ncc2S(C)(=O)=O)cc1	?	16%	-16%	34%	-2%
COc1cc2c3c(c1)-c1c(sn(-c4cc(OC)ccc4OC)c1=S)C(C)(C)N3C(=O)C2=O	7.1µM*	-10%	4%	19%	?
O=C1C2C3C=CC(C4CC34)C2C(=O)N1c1ccc2c(c1)OCO2 (stereo not given)	·	-1%	0%	46%	50µM*
CC(C)(C)NC(=O)CN(C(=O)C1CSC(=O)C1)c1ccc2c(c1)OCCO2 (stereo not given)	11%	2%	4%	22%	0%[59 µM]
COc1ccc(C)cc1NC(=O)c1cnc2n(c1=O)CCS2	2%	8%	-3%	1%	-13%[59 µM]
COc1ccc(N2CCN(c3oc(COc4ccc(Cl)cc4Cl)nc3C#N)CC2)cc1	?	4%	-33%	?	?
CCn1c(-c2cc(Cl)ccc2OC)n[nH]c1=S	0%	-5%	7.1µM*	20%	5.6µM*
O=C(O)CC(C(=O)O)c1ccc(OCCCCOc2ccc(C(CC(=O)O)C(=O)O)cc2)cc1 (stereo not given)	-30%	12%	?	12%	79µM*
Fc1ccc(NC(=S)N/N=C/c2ccc(F)c(F)c2)c(F)c1	7%	0%	17%	48%	55%[59 µM]
CCn1cc(C(=O)O)c(=O)c2cnc(N3CCN(C(=S)Nc4ccccc4)CC3)nc21	?	2%	-12%	-4%	·
O=C1OC(c2ccccc2)=C/C1=C/N1CCCCC1	50µM*	?	?	-22%	?
O=C(O)CN1C(=O)C(=O)N(Cc2cccc(F)c2)C1=O	-6%	0%	-14%	-14%	-37%
CCOC(=O)c1cnc(-n2nc(C)cc2C)nc1Nc1ccc(C)cc1	-9%	2%	-22%	40%	?
Nc1nnc(SCC(=O)N2CCN(Cc3ccccc3)CC2)s1	3%	-2%	-5%	20%	45µM*
O=C(Cc1c[nH]c2ccccc12)Nc1nnc(C2CC2)s1	-24%	10%	-21%	4%	-32%
CSc1ccc(C(=S)N2CCN(CCO)CC2)cc1	5%	8.9µM*	-8%	-16%	10µM*
O=C(Nc1nc2c(s1)CCCC2)c1ccc(Br)o1	·	9%	-17%	8%	9%[59 µM]
COc1cc(OC)c2c(=O)cc(-c3ccccc3)oc2c1	-16%	10%	-14%	38%	-37%[59 µM]
COc1ccc(C2c3cccn3CCN2S(=O)(=O)c2ccc([N+](=O)[O-])cc2)cc1 (stereo not given)	?	·	-35%	-4%	13µM*
SMILES	BAZ2B block	Sfp PPTase inh	JMJD2A Tudor	HP1b binding inh	G9a block
Cc1ccc(-n2c(=O)cc(N3CCN(C(=O)c4ccco4)CC3)[nH]c2=O)cc1	8%	-22%	-16%	12%	45µM*
CN(C)CCNC(=O)c1cccc2ccc(-c3ccc(-c4ccccc4)cc3)nc12	·	·	56µM*	-13%	·
COc1cccc(Nc2nnc(SCC(=O)Nc3sccc3C(N)=O)s2)c1	79µM*	?	-26%	16%[57 µM]	-12%[59 µM]
CCCCC(=O)Nc1ccc(C(=O)NNC(=O)c2cccs2)cc1	6%	35%	-8%	9%	24%[59 µM]
Cc1nn(Cc2ccccc2)c2c1C(c1cccc(Cl)c1)C(C#N)=C(N)O2 (stereo not given)	?	10%	?	-21%	50µM*
Fc1ccc(Cn2nnc(-c3ccc(Cl)cc3)n2)cc1	9%	14%	19%	69%	-14%
OC(COc1ccc(Cl)cc1)CN1CCN(c2ccccn2)CC1 (stereo not given)	·	·	-10%	14%	·
Cc1ccccc1C(=O)Nc1cccc(NC(=O)c2ccccc2[N+](=O)[O-])c1	-24%	21%	-15%	31%	2%
CCOc1ccc(-c2nc(CNC(=O)Nc3ccccc3)c(C)o2)cc1	-5%	·	-1%	27%	18%[59 µM]
COC(CN1C(=O)C(=O)/C(=C(/O)c2ccccc2)C1c1ccccn1)OC (stereo not given)	-36%	3%	-1%	31%	50µM*
Cc1cc(C(=O)O)c(=O)[nH]c1C	?	13%	22µM*	-5%	71µM*
O=C(CCCn1c(=O)c2ccccc2n(CC(=O)Nc2ccc(F)cc2F)c1=O)NCc1ccccc1Cl	-10%	·	-18%	-5%	5%[59 µM]
Cc1ccc(N2CCn3c2nc2c3c(=O)n(C/C=C/c3ccccc3)c(=O)n2C)cc1C	?	·	?	-19%	?
CCCc1cc(N2CCN(C(=O)c3ccco3)CC2)n2c(nc3ccccc32)c1C#N	17%	56µM*	-6%	55%	16µM*
Cc1nnc(N/N=C/c2ccc(-c3ccccc3F)o2)n1N	-1%	45µM*	-23%	4%	40µM*
CC(C(=O)O)N1C(=O)/C(=C/C=C/c2ccco2)SC1=S (stereo not given)	2.5µM*	50µM*	3.2µM*	?	3.2µM*
CCNc1nc(NCC)nc(C(=O)OCCO)n1	25µM*	20%	35µM*	42%	40µM*
CSc1ccc(-c2nc3ncccn3c2Nc2ccc(C)c(C)c2)cc1	-11%	·	-27%	0%	3%[59 µM]
O=[N+]([O-])c1ccc(-c2cc(-c3ccc(Cl)cc3)n[nH]2)cc1	-37%	-20%	?	183%	25µM*
COCCn1nnnc1C(c1cc2cc(C)ccc2[nH]c1=O)N1CCCCCC1 (stereo not given)	-4%	50µM*	-19%	24%	4.5µM*
N#C/C(=C(/O)COc1ccc(Cl)cc1)c1nc2ccccc2s1	-29%	12%	-11%[11.4 µM]	27%	?
COC(=O)C1=C(C)N(c2cccc(OC)c2)C(=O)/C1=C\c1ccco1	18µM*	-17%	45µM*	40µM*	?
Cc1ccc(S(=O)(=O)NCc2cccnc2)s1	4%	14%	-11%	21%	-40%
Cc1nc2ccccc2c(=O)n1NC(=O)c1c(O)c2c(n(CC(C)C)c1=O)CCCC2	-13%	3%	-20%	40%	-4%[59 µM]
